Test system: Vero E6 infected with SARS-CoV-2
Assay: inhibition of SARS-CoV-2 cytopathic effect; higher = more antiviral protection, active = above 15
Settings: 48 h

Measured: inhibition of SARS-CoV-2 cytopathic effect

CCCC(C)C1(CC)C(=O)NC(=O)NC1=O (stereo not given) [pentobarbital]
inactive: 1 nM 2.05% | 8.33 nM 2% | 100 nM 1.92% | 833.33 nM -1.44% | 10000 nM -1.04%

CC1=C(/C=C/C(C)=C/C=C/C(C)=C/C=C/C=C(C)/C=C/C=C(C)/C=C/C2=C(C)C(=O)[C@@H](O)CC2(C)C)C(C)(C)C[C@H](O)C1=O [astaxanthin]
inactive: 1 nM -9.22% | 8.33 nM -11% | 100 nM -9.1% | 833.33 nM -8.76% | 10000 nM -11.5%

CCCCNc1cc(C(=O)O)cc(S(N)(=O)=O)c1Oc1ccccc1 [bumetanide]
inactive: 1 nM 0.26% | 8.33 nM 2.83% | 100 nM 0.69% | 833.33 nM 1.71% | 10000 nM 1.07%

CC[n+]1c(-c2ccccc2)c2cc(N)ccc2c2ccc(N)cc21 [homidium]
inactive: 1 nM 4.78% | 8.33 nM 6.71% | 100 nM 5.98% | 833.33 nM 0.35% | 10000 nM 6.13%

NS(=O)(=O)c1cc(C(=O)O)cc(N2CCCC2)c1Oc1ccccc1 [piretanide]
inactive: 1 nM 3.5% | 8.33 nM 5.18% | 100 nM 2.39% | 833.33 nM -2.57% | 10000 nM 1%

O=C(Nc1ncc(SCCN2CCCC2)s1)[C@]1(c2ccc(S(=O)(=O)C3CC3)cc2)C[C@H]1C1CCCCC1
inactive: 1 nM 1.58% | 8.33 nM -0.96% | 100 nM -2.63% | 833.33 nM -2.76% | 10000 nM -5.6%

CC(=O)O[C@]1(C(C)=O)CC[C@H]2[C@@H]3C=C(C)C4=CC(=O)CC[C@@H]4[C@H]3CC[C@@]21C [nomegestrol-acetate]
inactive: 1 nM -1.8% | 8.33 nM -1.93% | 100 nM 0.03% | 833.33 nM 1.28% | 10000 nM -2.55%

CC(=O)OCC(=O)[C@@]12OC3(CCCC3)O[C@@H]1C[C@H]1[C@@H]3CCC4=CC(=O)C=C[C@]4(C)[C@@]3(F)[C@@H](O)C[C@@]12C [amcinonide]
inactive: 1 nM -1.51% | 8.33 nM -0.7% | 100 nM -1.46% | 833.33 nM -0.87% | 10000 nM -3.21%

O=C(Oc1cc(S(=O)(=O)c2ccccc2)ccc1[N+](=O)[O-])c1ccc(Cl)cc1
inactive: 1 nM 0.83% | 8.33 nM 0.6% | 100 nM -2.99% | 833.33 nM -0.23% | 10000 nM -0.09%

Nc1nc(F)nc2c1ncn2[C@@H]1O[C@H](COP(=O)(O)O)[C@@H](O)[C@@H]1O [fludarabine-phosphate]
inactive: 1 nM 1.37% | 8.33 nM 1.76% | 100 nM -0.32% | 833.33 nM 1.79% | 10000 nM -4.26%

Cc1c(-c2ccc(-c3ccccc3F)cc2)nc2ccc(F)cc2c1C(=O)O [brequinar]
inactive: 1 nM 0.47% | 8.33 nM -5.34% | 100 nM -4.42% | 833.33 nM -4.61% | 10000 nM -4.4%

NC(N)=Nc1nc(CSCC/C(N)=N/S(N)(=O)=O)cs1 [Famotidine]
inactive: 1 nM 1.28% | 8.33 nM 0.44% | 100 nM -0.39% | 833.33 nM -0.03% | 10000 nM -0.45%

CCS(=O)(=O)N(C)[C@@H]1c2cc(C#N)ccc2OC(C)(C)[C@H]1O.CCS(=O)(=O)N(C)[C@H]1c2cc(C#N)ccc2OC(C)(C)[C@@H]1O (racemic) [chromanol-(+/-)]
inactive: 1 nM -3.93% | 8.33 nM 0.47% | 100 nM -1.69% | 833.33 nM -0.89% | 10000 nM -1.62%

C[n+]1c2cc(N)ccc2cc2ccc(N)cc21.Nc1ccc2cc3ccc(N)cc3nc2c1 [acriflavine]
inactive: 1 nM 2.32% | 8.33 nM 1.62% | 100 nM 1.04% | 833.33 nM -1.18% | 10000 nM -12.9%

CN1CCC(c2c[nH]c3ccc(O)cc23)CC1
inactive: 1 nM -0.56% | 8.33 nM 2.91% | 100 nM 0.58% | 833.33 nM 3.92% | 10000 nM -0.8%

COc1c(C)c2c(c(O)c1C/C=C(\C)CCC(=O)O)C(=O)OC2 [mycophenolic-acid]
inactive: 1 nM -0.65% | 8.33 nM -1.16% | 100 nM 0.96% | 833.33 nM 2.06% | 10000 nM 12.9%

CCN(CC)CC(=O)Nc1c(C)cccc1C [lidocaine]
inactive: 1 nM 0.85% | 8.33 nM 1.24% | 100 nM 0.45% | 833.33 nM 1.31% | 10000 nM -0.93%

N#Cc1ccc2[nH]c(O)c(-c3ccc(CN4CCOCC4)cn3)c2c1
inactive: 1 nM -0.78% | 8.33 nM -0.13% | 100 nM -0.01% | 833.33 nM 4.77% | 10000 nM 11.4%

CCCN1CCN(c2ccc(C(=O)NC3(C(=O)NCC#N)CCCCC3)cc2)CC1 [balicatib]
inactive: 1 nM 3.8% | 8.33 nM 0.96% | 100 nM -1.9% | 833.33 nM 0.29% | 10000 nM 10.8%

O=C(CCCl)NCc1ccccc1 [beclamide]
inactive: 1 nM -5.2% | 8.33 nM -1.11% | 100 nM 0.49% | 833.33 nM 0.86% | 10000 nM -1.73%

CCN(CCCOc1ccc2c(Nc3cc(CC(=O)Nc4cccc(F)c4)[nH]n3)ncnc2c1)CCOP(=O)(O)O [barasertib]
inactive: 1 nM -0.38% | 8.33 nM 0.9% | 100 nM -1.02% | 833.33 nM -2.03% | 10000 nM -4.38%

COc1cc2c(cc1OC)CN(CCc1ccc(NC(=O)c3cccc4c(=O)c5cccc(OC)c5[nH]c34)cc1)CC2 [elacridar]
inactive: 1 nM 14.2% | 8.33 nM 2.41% | 100 nM 0.67% | 833.33 nM -0.09% | 10000 nM -4.73%

Source: the supplement of paper PMC13380429
